Assay results from PubChem BioAssay.

test system: Noggin (protein binding on small-molecule microarray); assay: Noggin binders on small-molecule microarray, primary screen, biochemical, 635/667 nm fluorescence (AID 1095); details: 635 nm fluorescence, higher = more signal;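 further: score merges 667 nm feature fluorescence with signal to noise over triplicate slides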

Structure (SMILES) | composite z-score
CO[C@@H]1COC(=O)CC=C[C@@H](C)[C@H](OC)COC(=O)CC=C[C@H]1C | 1.71
O=C1O[C@H](c2ccccc2)[C@H](c2ccccc2)N2[C@H]1[C@@H](C(=O)Nc1nc3ccccc3s1)[C@]1(C(=O)Nc3ccc(C#CC4(O)CCCCCC4)cc31)[C@H]2c1ccc(O)cc1 | 1.59
O=C1O[C@@H](c2ccccc2)[C@@H](c2ccccc2)N2[C@@H](c3ccccc3OCCO)[C@]3(C(=O)Nc4ccc(C#CC5=CCCCC5)cc43)[C@@H](C(=O)O)[C@H]12 | 0.269
O=C1O[C@@H](c2ccccc2)[C@@H](c2ccccc2)N2[C@@H](c3ccc(O)cc3)[C@]3(C(=O)Nc4ccccc43)[C@@H](C(=O)N3CCN(c4ncccn4)CC3)[C@H]12 | -0.534
C[N+](C)(C)CCCCNC(=O)[C@@H]1C[C@@H]2C(=O)N3CCC[C@H]3C(=O)N2[C@@H]1c1cccc(OCCO)c1 | 1.64
C=CC[C@@]1(C(=O)N2CCOCC2)N=C(c2ccc(OCCCO)cc2)O[C@@H]1c1ccccc1 | -0.506
CCC#CCN(Cc1ccccc1Br)[C@H](/C=C/c1ccccc1)[C@@H](O)Cc1ccccc1 | -1.78
O=C(NCc1ccccc1)c1ccc(Br)cc1[N+](=O)[O-] | 0.0399
CC(C)N1CC=CC23O[C@@H]4/C=C\CCCOC(=O)C4[C@H]2C(=O)N(CCCCCO)[C@@H]3C1=O (stereo partly specified) | -1.65
O=C1OCC=C[C@H]2OC34C=CCN(Cc5ccccc5)C(=O)[C@H]3N(CCO)C(=O)[C@@H]4[C@@H]12 (stereo partly specified) | -1.41
O=C1O[C@H](c2ccccc2)[C@H](c2ccccc2)N2[C@H]1[C@@H](C(=O)NC[C@H](O)c1ccccc1)[C@]1(C(=O)Nc3ccc(C#CC4=CCCCC4)cc31)[C@H]2c1ccc(OCCO)cc1 | 0.691
COc1ccc(-c2ccccc2[C@@H]2N[C@H](C(=O)O)CC[C@H]2C)cc1 | 0.412
CCOC(=O)C[C@H]1[C@H](OC(=O)c2cc3ccccc3oc2=O)[C@@H](NC(=O)C2CCCCC2)c2cc(OCCCO)ccc2N1C(=O)c1ccc2ccccc2n1 | 0.87
NC(=O)NCC#Cc1ccc2c(c1)[C@]1(C(=O)N2)[C@H](C(=O)N2CCCCCCC2)[C@H]2C(=O)O[C@H](c3ccccc3)[C@H](c3ccccc3)N2[C@@H]1c1ccccc1OCCO | 1.36
Cc1ccc(N2C(=O)c3ccccc3[C@@H](C(=O)NCc3ccccc3)[C@@H]2c2ccc(CO)cc2)nc1 | 0.0163
COC(=O)C(CC#Cc1ccc2c(c1)[C@]1(C(=O)N2)[C@H](C(=O)N2CCCCCCC2)[C@H]2C(=O)O[C@H](c3ccccc3)[C@H](c3ccccc3)N2[C@@H]1c1ccc(O)cc1)C(=O)OC | -0.805
COc1ccc([Si](C)(C)[C@@H]2[C@@H](CCO)O[C@]3(C(=O)N(Cc4ccc(NC(=O)[C@H](C)O)cc4)c4ccccc43)[C@H]2C)cc1 | 0.123
C=CCNC(=O)[C@@H]1[C@H]2C(=O)O[C@H](c3ccccc3)[C@H](c3ccccc3)N2[C@H](c2ccc(OCCO)cc2)[C@@]12C(=O)N(C(=O)OCCOC)c1ccc(C#CC3(O)CCCCCC3)cc12 | 0.205

Structure (SMILES) | composite z-score
CC1CC/C=C\[C@H]2OC34C=CCN(Cn5nnc6ccccc65)C(=O)[C@H]3N(C(C)CO)C(=O)[C@@H]4C2C(=O)O1 (stereo partly specified) | -0.537
COc1ccc([Si](C)(C)[C@H]2[C@H](CC(=O)N(CCO)Cc3ccccc3)O[C@@]3(C(=O)N(C)c4ccccc43)[C@@H]2C)cc1 | 1.72
CO[C@H]1COC(=O)[C@H](CCSC)NC(=O)CC=C[C@@H](C)COC(=O)[C@@H](OCc2ccccc2)C=C[C@@H]1C | 1.93
C=CCOC(=O)[C@@H]1[C@H]2C(=O)O[C@H](c3ccccc3)[C@H](c3ccccc3)N2[C@H](c2ccc(OCCOC(=O)[C@H]3C[C@H]4C(=O)N[C@@H](CCCCNC(C)=O)C(=O)N4[C@H]3c3ccc(O)cc3)cc2)[C@@]12C(=O)Nc1ccc(I)cc12 | 1.66
O=[N+]([O-])c1ccc(C[n+]2ccc3ccc(O)cc3c2)o1 | -0.147
COCCOC(=O)N1C(=O)[C@@]2(c3cc(C#CC4=CCCCC4)ccc31)[C@H](C(=O)NC[C@H](O)c1ccccc1)[C@H]1C(=O)O[C@H](c3ccccc3)[C@H](c3ccccc3)N1[C@@H]2c1ccccc1OCCO | 1.13
CCOC(=O)C1=CC[C@@H](c2ccc(-c3ccc(OCc4ccccc4)cc3)c(OC)c2)N(S(=O)(=O)c2ccc(C)cc2)[C@H]1c1ccccc1 | 0.73
COC(=O)[C@@]1(Cc2ccc(OC)cc2)[C@H]2c3cc(C(=O)N(C)C)n(Cc4ccc(C)c(F)c4F)c3C[C@H]2CN1C(=O)c1ccccc1 | -0.268
CCCC=C(CCC)[C@@H](NS(=O)(=O)c1ccc(-c2ccccc2)cc1)c1ccc(C(=O)OC)cc1 | -0.666
CCOC(=O)[C@H]1C/C=C/C[C@H](C(=O)OCC)C(=O)O[C@H]2[C@@H](OC)O[C@H](CO)[C@@H](OC(=O)Nc3ccc(Br)cc3)[C@@H]2OC1=O | 0.933
C=C[C@H](OC)[C@@H](OC(=O)Nc1ccc(SC)cc1)c1ccc(O)c(F)c1 | -0.0413
COCCOC(=O)N1C(=O)[C@@]2(c3cc(C#CCNC(N)=O)ccc31)[C@H](c1ccc(OCCO)cc1)N1[C@H](c3ccccc3)[C@H](c3ccccc3)OC(=O)[C@H]1[C@@H]2C(=O)N1CCCCCCC1 | 0.406
CN(C)c1ccc(C(O)C2C=CC3C(=O)NC(=O)C3N2Nc2ccc(Cl)cc2Cl)cc1 (stereo unspecified) | -0.163
COCCOC(=O)N1C(=O)[C@@]2(c3cc(C#CCC(C(=O)OC)C(=O)OC)ccc31)[C@H](C(=O)N1CCN(c3ncccn3)CC1)[C@H]1C(=O)O[C@H](c3ccccc3)[C@H](c3ccccc3)N1[C@@H]2c1ccc(O)cc1 | 0.414
COCCOC(=O)N1C(=O)[C@@]2(c3ccccc31)[C@H](C(=O)N1CCc3cc(OC)c(OC)cc3C1)[C@H]1C(=O)O[C@H](c3ccccc3)[C@H](c3ccccc3)N1[C@@H]2c1ccccc1OCCO | 1.03
CC(C)=C1C(=O)C(c2ccccc2)=C2CN3C(=O)N(CCc4ccccc4)C(=O)[C@]3(Cc3ccccc3)[C@H]21 | -0.974
CO[C@H]1COC(=O)CC=C[C@H](C)COC(=O)[C@@H](OCc2ccccc2)C=C[C@@H]1C | 2.03
[N-]=[N+]=NCc1ccccc1C[C@@]1(C(=O)N2CCOCC2)N=C(c2ccc(OCCCO)cc2)O[C@@H]1c1ccccc1N=[N+]=[N-] | 0.41
